According to ChEMBL document CHEMBL1201862, “PubChem BioAssay data set” (2004):
The whole screen tested about 400,000 compounds, of which about 2,100 (0.53%) were called active. Roughly 14% stayed inconclusive and do not appear here. No rule for the calls is given here. Shown is part of a subset that was picked to be rich in actives.

The molecules below were run against Ataxin-2 (Homo sapiens) (UniProt Q99700) (assay: qHTS for Inhibitors of ATXN expression.).
Assay type: functional

Sequence of Ataxin-2 (Homo sapiens) (Q99700 whole entry): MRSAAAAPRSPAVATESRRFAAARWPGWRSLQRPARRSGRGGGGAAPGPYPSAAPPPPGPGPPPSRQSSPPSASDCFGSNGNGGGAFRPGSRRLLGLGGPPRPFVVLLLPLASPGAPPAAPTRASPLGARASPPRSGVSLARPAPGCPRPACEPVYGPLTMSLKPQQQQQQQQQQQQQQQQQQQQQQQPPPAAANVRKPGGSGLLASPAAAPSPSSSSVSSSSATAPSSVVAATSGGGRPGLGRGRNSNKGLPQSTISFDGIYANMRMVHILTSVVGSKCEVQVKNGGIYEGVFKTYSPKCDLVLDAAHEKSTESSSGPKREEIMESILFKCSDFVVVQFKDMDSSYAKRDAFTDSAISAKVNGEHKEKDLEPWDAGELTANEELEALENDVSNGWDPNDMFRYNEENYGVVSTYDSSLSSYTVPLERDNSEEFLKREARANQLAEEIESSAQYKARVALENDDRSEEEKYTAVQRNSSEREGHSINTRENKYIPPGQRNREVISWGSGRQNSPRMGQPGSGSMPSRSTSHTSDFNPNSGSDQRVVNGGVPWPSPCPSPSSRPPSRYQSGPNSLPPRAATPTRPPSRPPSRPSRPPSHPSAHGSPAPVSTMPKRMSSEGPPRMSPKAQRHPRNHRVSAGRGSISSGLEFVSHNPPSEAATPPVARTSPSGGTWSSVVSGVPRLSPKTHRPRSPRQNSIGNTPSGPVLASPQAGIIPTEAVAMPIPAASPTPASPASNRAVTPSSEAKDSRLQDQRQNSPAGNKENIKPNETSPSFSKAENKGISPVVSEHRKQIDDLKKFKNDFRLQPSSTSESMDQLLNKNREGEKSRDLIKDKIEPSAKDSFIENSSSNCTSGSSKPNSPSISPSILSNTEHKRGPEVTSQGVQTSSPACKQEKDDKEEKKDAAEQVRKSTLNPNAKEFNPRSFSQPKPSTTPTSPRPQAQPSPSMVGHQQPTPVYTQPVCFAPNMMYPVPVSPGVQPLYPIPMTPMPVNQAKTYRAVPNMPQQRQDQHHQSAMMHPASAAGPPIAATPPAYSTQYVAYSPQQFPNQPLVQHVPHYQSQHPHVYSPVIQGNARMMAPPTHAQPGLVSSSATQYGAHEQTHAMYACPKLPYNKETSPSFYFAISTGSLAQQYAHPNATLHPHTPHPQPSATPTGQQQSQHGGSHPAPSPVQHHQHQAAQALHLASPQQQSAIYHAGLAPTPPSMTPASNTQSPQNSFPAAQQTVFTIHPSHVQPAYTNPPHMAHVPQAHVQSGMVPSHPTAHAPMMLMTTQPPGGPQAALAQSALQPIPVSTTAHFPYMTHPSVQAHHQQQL

Row | Structure (SMILES) | Potency
1 | O=C(Nc1ccc(F)cc1)c1sc2cc(C(F)(F)F)cnc2c1-c1cccs1 | inactive
2 | CCCCCn1c(=O)[nH]c2cc(C(=O)NCCCN3CCCCC3C)ccc2c1=O (stereo not drawn) | inactive
3 | Fc1ccc(-c2nnc3ccc(N4CCc5ccccc5C4)nn23)cc1 | 35.5 µM (active)
4 | CCOc1ccc2nc(N3CCC(C(=O)N4CCN(c5ncccn5)CC4)CC3)sc2c1 | inactive
5 | CCCN1C/C(=C/c2cccc([N+](=O)[O-])c2)C(=O)/C(=C/c2cccc([N+](=O)[O-])c2)C1 | 4.47 µM (active)
6 | CCc1cnc(Nc2nc(C(N)Cc3ccc(F)cc3)cs2)nc1 (stereo not drawn) | 25.1 µM (active)
7 | O=C1NCCCC1C(=O)N/N=C/c1ccc(Cl)cc1 (stereo not drawn) | inactive
8 | CN1C2=CC=CC=CC2=[N+](C)C12C=CC(=[N+]([O-])[O-])C=C2[N+](=O)[O-] (stereo not drawn) | 20 µM (active)
9 | Cc1ccccc1C(=O)NNc1ncnc2c1cnn2C | inactive
10 | Cc1nc(N/C(N)=N/C(=O)NC2CCCCC2)nc2ccccc12 | 20 µM (active)
11 | N=C1NC(=O)/C(=C/c2ccc(Br)cc2)S1 | inactive
12 | Nc1ccccc1-n1nc2ccc3ccccc3c2n1 | inactive
13 | Nc1ccc(OC(=O)Nc2ccc(O)cc2)cc1 | inactive
14 | Cc1sc2ncnc(N/N=C/c3cccc(O)c3)c2c1C | inactive
15 | CC(C)c1cccc(-c2csc(C(O)c3ccc(F)c(F)c3)n2)c1 (stereo not drawn) | 39.8 µM (active)
16 | C1=C(c2ccc(-c3ccccc3)cc2)Nc2ncnn2C1c1ccco1 (stereo not drawn) | inactive
17 | COc1ccc(F)cc1S(=O)(=O)Nc1cccc(-c2ccc(N3CCCCCC3)nn2)c1 | 39.8 µM (active)
18 | CCOc1ccc(C2C=C(c3ccc(C)cc3)Nc3nnnn32)cc1 (stereo not drawn) | inactive
19 | C=CCC[C@@H](Cc1ccc(F)cc1)C(=O)OC[C@@H]1CCCN1C(=O)[C@H](CC=C)CC(=O)N[C@H](CO)Cc1ccccc1 | 35.5 µM (active)
20 | N#Cc1ccc(/C=C\c2[nH]ccc3c4ccccc4nc2-3)cc1 | inactive
21 | COc1ccc(C2C=C(c3ccccc3)Nc3nc(NS(=O)(=O)c4ccc(Cl)cc4)nn32)cc1 (stereo not drawn) | inactive
22 | Cc1ccc(S(=O)(=O)N2CC3(O)CN(C(=O)OC(C)C)N(C(=O)OC(C)C)CC3(OC(=O)NCc3ccccc3)C2)cc1 (stereo not drawn) | 22.4 µM (active)
23 | CCN(CC)c1ccc(/C=C/C(=O)C2C(=O)C=C(C)OC2=O)cc1 (stereo not drawn) | inactive
24 | CC(=O)Nc1ccc(OS(=O)(=O)c2cc(Cl)ccc2C)cc1 | inactive
25 | COc1cc(C(CC(=O)Nc2ccc(Cl)cn2)N2Cc3ccccc3C2=O)cc(OC)c1OC (stereo not drawn) | inactive
26 | O=C1Nc2ccc(S(=O)(=O)NCC3CCCO3)c3cccc1c23 (stereo not drawn) | inactive

Row | Structure (SMILES) | Potency
27 | Cc1ccc(NC(=O)CSc2c3c(nc4ccccc24)CCCC3)cc1F | 35.5 µM (active)
28 | CCCCNC(=O)C[C@@H]1C[C@@]2(C(=O)OC)CCCCC=C2N(CCC2=CCCCC2)C1=O | 39.8 µM (active)
29 | Oc1c(Cl)cc(Cl)cc1/C=N\c1cc(C(F)(F)F)ccc1N1CCc2ccccc2C1 | inactive
30 | COc1ccc(OCC(O)Cn2c(=N)n(Cc3ccccc3)c3ccccc32)cc1 (stereo not drawn) | 35.5 µM (active)
31 | O=C(N/N=C/c1cn(Cc2ccccc2)c2ccccc12)c1ccncc1 | inactive
32 | O=c1c(-c2nc3ccccc3s2)cccn1Cc1ccc(Cl)c(Cl)c1 | inactive
33 | CCCCc1c(Cc2ccccc2)ncn1CCc1ccccc1OC | 15.8 µM (active)
34 | Cc1[nH]c2ccccc2c1SCC(=O)N1CCCCC1 | inactive
35 | COc1ccc(-c2oc(NC(=O)CCl)c(C#N)c2-c2ccc(OC)cc2)cc1 | 31.6 µM (active)
36 | Cc1cccn2c(=O)c3cc(C(=O)NCc4ccccc4)c(=N)n(CCOCCO)c3nc12 | inactive
37 | Cc1cccc(/N=C/c2cc(Br)cc(Cl)c2O)c1 | inactive
38 | CN(CC(=O)Nc1cccc(C(F)(F)F)c1)S(=O)(=O)c1ccc2[nH]c3c(c2c1)CCCC3 | 35.5 µM (active)
39 | Cc1ccc(S(=O)(=O)/N=C2\C=C(Nc3cccc(C(=O)O)c3)C(=O)c3ccccc32)c(C)c1 | 28.2 µM (active)
40 | COc1ccc(C(=O)O/N=C(\N)Cc2ccc(Cl)c(Cl)c2)cc1OC | 28.2 µM (active)
41 | CCNC(=O)c1cc2c(=O)n3cccc(C)c3nc2n(Cc2ccc(C)cc2)c1=N | inactive
42 | COc1ccc(CN(C)Cc2c(O)ccc3cc(Br)ccc23)cc1OC | inactive
43 | COc1ccc(OCC(=O)OCC(=O)NC2CCCCC2C)cc1 (stereo not drawn) | inactive
44 | Oc1ccc(-c2cnc3ccccc3n2)cc1 | inactive
45 | CCOC(=O)Cn1cc(/C=N/NC(=O)c2cc3ccccc3o2)c2ccccc21 | inactive
46 | CC(=O)Oc1ccc2cc(-c3nc4ccccc4n3C)c(=O)oc2c1 | inactive
47 | Cc1cc(C(F)(F)F)c2c(N)c(C(=O)Nc3cc(C)on3)sc2n1 | inactive
48 | Cc1cccc(NC(=O)c2cc(Cl)nc3ccccc23)n1 | inactive
49 | O=C(Nc1nnc(-c2cccs2)o1)c1cccc(Oc2ccccc2)c1 | 28.2 µM (active)
50 | Cc1cc(-n2c(=O)c(C#N)cc3c(=O)n4cccc(C)c4nc32)no1 | inactive
51 | Cc1ccc2nc3c(cc(C(=O)NCc4ccccc4)c(=N)n3CCCn3ccnc3)c(=O)n2c1 | inactive
52 | COc1ccc(NC(=O)CC2Sc3ncnn3C2=O)cc1 (stereo not drawn) | 39.8 µM (active)

Row | Structure (SMILES) | Potency
53 | c1cn2c(NC3CCCCC3)c(-c3ccc(SC4CCCCC4)cc3)nc2cn1 | inactive
54 | C/C(=N\Nc1ccc([N+](=O)[O-])cc1)c1ccco1 | inactive
55 | Cc1ccc(-n2nc3c(=O)n(CC(=O)NC4CCCCC4)nc(C)c3c2C)cc1 | inactive
56 | Cc1nnc(SCc2cccc3ccccc23)s1 | inactive
57 | COc1ccc(CN2COc3ccc4c(C)cc(=O)oc4c3C2)cc1 | inactive
58 | CCOC(=O)/C(C#N)=C(C)/C=C1\Sc2ccccc2N1CC | inactive
59 | Cc1c(C(=O)c2cccc([N+](=O)[O-])c2)c2ccccn2c1CCC#N | inactive
60 | CCOC(=O)c1sc(-c2ccc(Cl)cc2)nc1O | inactive
61 | O=C(Oc1cc2oc(=O)c3c(c2cc1Cl)CCCC3)c1cccs1 | inactive
62 | CSC1=NCCN1S(=O)(=O)c1ccc(C)cc1 | inactive
63 | Cc1cc(-n2cnc(-c3cn(C)nc3C)n2)no1 | inactive
64 | Fc1ccc(-c2cc(C(F)(F)C(F)F)n[nH]2)cc1 | inactive
65 | COc1ccc(C2C3=C(O)CC(C)(C)CC3=Nc3c2c(=O)n(C)c(=O)n3C)cc1OC (stereo not drawn) | inactive
66 | Cc1ccc(/C=N/Nc2ccc3ccccc3n2)o1 | inactive
67 | COc1ccc(-c2cc(C(F)F)n3ncc(C(=O)Nc4cc(C)on4)c3n2)cc1 | inactive
68 | CC(=O)Nc1cc[n+](CC(=O)c2cccc([N+](=O)[O-])c2)cc1 | inactive
69 | COC(=O)Cc1c(C)c2ccc(O)c(CNCc3ccc(OC)c(OC)c3)c2oc1=O | inactive
70 | COC(=O)c1ccc(COc2ccc(C(C)(C)C)cc2)o1 | inactive
71 | O=C1c2cccc3cccc(c23)N1Cc1ccc(F)cc1 | inactive
72 | O=C(CSc1nc2ccccc2n1Cc1ccc(Cl)cc1)N/N=C/c1ccc(C(=O)O)cc1 | inactive
73 | COC(=O)/C=C1/SC(NNC(=O)c2ccc(Cl)cc2Cl)=NC1=O | inactive
74 | COc1ccc(C2CC(c3cccc(Cl)c3)=NN2c2ccc(S(N)(=O)=O)cc2)cc1 (stereo not drawn) | inactive
75 | Oc1c(Br)cc(/C=N/Nc2ccc(Cl)nn2)cc1Br | inactive
76 | COc1ccccc1NC(=O)N(C)C[C@@H]1OCc2ccccc2-c2c(n(C)c3ccccc23)C(=O)N([C@H](C)CO)C[C@@H]1C | 35.5 µM (active)
77 | CN(C)C(=O)COc1ccc2c(-c3ccccc3)cc(=O)oc2c1 | inactive
78 | COc1cccc(NC(=O)N(Cc2cn(C)c3ccccc23)C2CCCCCC2)c1 | 39.8 µM (active)

Row | Structure (SMILES) | Potency
79 | COC(=O)c1ccccc1-c1c2ccc(=N)cc-2oc2cc(N)ccc12 | inactive
80 | O=C(COC(=O)COc1cccc(C(F)(F)F)c1)Nc1ccc(N2CCOCC2)cc1 | inactive
81 | O=C(Oc1ccc2c(-c3ccccc3)cc(=O)oc2c1)c1cccs1 | inactive
82 | CN1CCN(C2=C(Cl)C(=O)c3ccccc3C2=O)CC1 | 16.8 µM (active)
83 | COc1cc2ccc(=O)oc2c(O[C@@H]2O[C@H](CO)[C@@H](O)[C@H](O)[C@H]2O)c1O | inactive
84 | COCc1cc(C)nc2sc(C(=O)Nc3nccs3)c(N)c12 | inactive
85 | O=C(Cn1ncc(Cl)c(Cl)c1=O)N1CCOCC1 | 39.8 µM (active)
86 | CCOC(=O)c1cc2c(=O)n3ccccc3nc2n(Cc2ccco2)/c1=N\C(=O)c1cccc(F)c1 | inactive
87 | COc1ccc(CCN2C(=O)CS/C2=N/NC(=O)c2ccccc2F)cc1OC | inactive
88 | CC(NCC(O)COCCC12CC3CC(CC(C3)C1)C2)c1ccccc1 (stereo not drawn) | 39.8 µM (active)
89 | CCOc1ccc(C(=O)CCN2CCOCC2)cc1 | 39.8 µM (active)
90 | Cc1ccc(S(=O)(=O)N2C[C@H]3n4c(=O)ccc(=O)n4C[C@H](OC(=O)NCc4ccccc4F)[C@@]3(O)C2)cc1 | 35.5 µM (active)
91 | CCCc1c(-c2ccc(Cl)cc2)ncn1Cc1ccccc1OC | 44.7 µM (active)
92 | O=C(NC(=S)NCc1ccco1)c1ccc(Br)cc1 | inactive
93 | O=C(O)c1ccc(/C=C/c2nc(O)c3c4c(sc3n2)CCC4)cc1 | inactive
94 | CCSc1nnc(NC(=O)CSc2nc3c(cc2C#N)CCCC3)s1 | inactive
95 | O=C(CCc1ccccc1)NC(c1cccs1)c1cc(Cl)c2cccnc2c1O (stereo not drawn) | inactive
96 | CCc1cc2c(COC(=O)c3cccc(S(C)(=O)=O)c3)cc(=O)oc2cc1O | inactive
97 | Oc1c(C(c2ccccn2)N2CCC(Cc3ccccc3)CC2)cc(Cl)c2cccnc12 (stereo not drawn) | inactive
98 | NC(Cc1ccc(F)cc1)c1csc(Nc2nccc(C(F)(F)F)n2)n1 (stereo not drawn) | 39.8 µM (active)
99 | NC(Cc1ccc(C(F)(F)F)cc1)c1csc(NC(=O)Nc2ccccc2Oc2ccccc2)n1 (stereo not drawn) | 39.8 µM (active)
100 | CCCCN(CCCC)C(=O)c1cc2c(=O)n3cccc(C)c3nc2s1 | inactive
101 | COc1cccc2cc(C(=O)NCc3ccc(Cl)cc3)c(=O)oc12 | inactive
102 | COc1ccc(C2CC(c3ccccc3)=NN2c2ccccc2)c(C(=O)O)c1OC (stereo not drawn) | inactive
103 | O=C(NCc1ccc2c(c1)OCO2)c1ccc(Cl)s1 | inactive
